Source: PubChem
GluA2 TARP mod – modulators of GluA2-stargazin AMPA receptor complexes, primary screen, cell-based, membrane potential dye; Voltage-dependent calcium channel gamma-2 subunit (Mus musculus) + Glutamate receptor 2 …; HEK293 GluA2+stargazin, membrane potential dye (FDSS), glutamate EC50; hits were called plate by plate, in both directions; calls only at 30 µM; hit rate 3.5% among 40,000;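 active means any of four per-well response measures lying three or more SD from its plate-wide compound average, in either direction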
GIRK2 activator – activators of NPY4-receptor-primed GIRK2 channels, summary, cell-based, HEK293, thallium flux | HEK293 GIRK2/NPY4 cells, thallium flux fluorescence | activation (% efficacy), % for hits at 37.5 µM | 34,000 tested, under 10 active;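 active means primary screen hit, no activity in plain HEK293 cells, and in GIRK2-only cells above 5% efficacy rising with concentration; inactive means the rest, including fluorescent compounds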;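 further: efficacy is normalized control-subtracted fluorescence 15 s after thallium addition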
Of the large screens only hits and unclear results are named; the others gave an inactive call; [ ] = remark or other dose. The sample as a whole holds a higher share of hits than the screen did.

COc1cc([N+](=O)[O-])ccc1NC(=O)c1ccc(=O)n(Cc2cccc(Cl)c2)c1	GluA2 TARP mod active
CCCn1c(=O)c2c(nc3n(-c4cc(OC)ccc4OC)c(-c4ccccc4)cn23)n(C)c1=O	GluA2 TARP mod active (no result: GIRK2 activator)
Cc1cc(C)c(S(=O)(=O)NC(C)C)cc1N(C)S(=O)(=O)c1ccccc1	GluA2 TARP mod active (no result: GIRK2 activator)
Cc1ccccc1NC(=O)Nc1ccc(-c2ccc(N3CCN(C)CC3)nn2)cc1	none (no result: GIRK2 activator)
O=[N+]([O-])c1ccc(Nc2ccc(S(=O)(=O)Nc3nccs3)cc2)c([N+](=O)[O-])c1	GIRK2 activator 14%[18.8 µM]
CSc1nn(CC(=O)Nc2ccc(Br)cc2)c(N)c1S(=O)(=O)c1ccc(C)cc1	none
CCN1CCN(C(=O)C(=O)c2c[nH]c3ccccc23)CC1	none (no result: GIRK2 activator)
O=C(CN1C(=O)c2ccccc2S1(=O)=O)NCCN1CCOCC1	none
O=C(CCCn1c(SCc2cccc([N+](=O)[O-])c2)nc2ccccc2c1=O)N1CCCC1	GluA2 TARP mod active
COc1ccc(S(=O)(=O)N(C)CCCC(=O)O)cc1N(C)S(=O)(=O)c1ccccc1	none (no result: GIRK2 activator)
O=C(Nc1ccccc1C(F)(F)F)c1ccc(=O)n(Cc2ccccc2F)c1	GluA2 TARP mod active
CCOc1ccc2ccccc2c1C(=O)NCC(c1cccs1)N1CCOCC1 (stereo not given)	GluA2 TARP mod active
Cc1cc(-c2nnc(NC(=O)CSc3ccccc3)o2)nn1C	none
CSc1cccc(NC(=O)c2n[nH]c3ccccc23)c1	none
Cc1ccc(Nc2ccc(N3CCN(C(=O)C4CCC(=O)N4)CC3)nn2)cc1 (stereo not given)	none
COc1ccc(OC)c(NC(=O)NCCNc2nc(C)cc(N3CCCCC3)n2)c1	none
O=C(Nc1ccc(O)cc1)C(=O)Nc1ccc(F)c([N+](=O)[O-])c1	GluA2 TARP mod active
O=C(N1CCC(c2nnc(-c3ccc(F)cc3)o2)CC1)C1(c2cccs2)CCCC1	GluA2 TARP mod active
CCOc1ccc(NC(=O)C2CC(=O)N(c3cc(OC)ccc3OC)C2)cc1 (stereo not given)	none
O=C(NCCc1cccs1)c1nnn(-c2ccccc2Cl)c1-c1ccncc1	GluA2 TARP mod active
NC(=O)CSc1nc(-c2ccccc2)c(NC(=O)CCCc2ccccc2)s1	GluA2 TARP mod active
CCS(=O)(=O)N1CCCc2cc(NC(=O)NCc3ccccc3)ccc21	none
Cc1ccc(Cn2cc(C(=O)Nc3c(C)cccc3C)ccc2=O)cc1	none
COc1cc(NC(=O)NCc2nnnn2-c2ccc(C)c(C)c2)cc(OC)c1OC	none (no result: GIRK2 activator)
COc1ccc(Cn2c(C)nc3c(c(=O)c4ccccc4n3C)c2=O)cc1	GluA2 TARP mod active (no result: GIRK2 activator)
CC(C)(C)OC(=O)N1CC2CC1C(=O)O2 (stereo not given)	none
COc1ccc(Cl)cc1S(=O)(=O)Nc1cc(Cl)ccc1O	none
CCOc1ccc(OCCNC(=O)Cc2cccc3ccccc23)cc1	none
CC1=C(C(=O)Nc2cc(C(F)(F)F)ccc2Cl)C(c2ccc(C)cc2)C2=C(CCCC2=O)N1 (stereo not given)	GluA2 TARP mod active (no result: GIRK2 activator)
Cc1nc(NCCNC(=O)c2ncccn2)cc(N2CCOCC2)n1	GluA2 TARP mod active
CCc1c(C#N)c(SCC(=O)NCc2ccc3c(c2)OCO3)nc2c1C(=O)CC(C)(C)C2	GluA2 TARP mod active
COc1cccc(CCNC(=O)Cc2cc(-c3ccc(F)cc3F)on2)c1	none
Nc1sc(SCC(=O)NCc2ccc(F)cc2)nc1-c1ccccc1	GluA2 TARP mod active
COc1ccc(C2NC(=O)NC(C)=C2C(=O)Nc2ccccc2)c(Cl)c1O (stereo not given)	none (no result: GIRK2 activator)
Cc1nnsc1C(=O)Nc1ccc2c(c1)N(C(=O)C1CC1)CC2	none
O=C(NCc1ccc(F)cc1)NCC(O)c1ccsc1 (stereo not given)	none
Cc1nc2c(c(=O)c3ccccc3n2C)c(=O)n1C1CCCCCC1	GluA2 TARP mod active (no result: GIRK2 activator)
CC1(C)CC(=O)C2=C(C1)NC1=C(C(=O)c3ccccc31)C2c1ccc(C(F)(F)F)cc1 (stereo not given)	GluA2 TARP mod active (no result: GIRK2 activator)
CC(C)(C)n1ncc2c(=O)n(NC(=O)C(c3ccccc3)c3ccccc3)cnc21	none
OC(COCC(c1ccccc1)c1ccccc1)Cn1cnc2ccccc21 (stereo not given)	none (no result: GluA2 TARP mod)
CSc1ncccc1C(=O)Nc1ccc2c(c1)CN(C(=O)C1CC1)CC2	none
COc1ccc(S(=O)(=O)Nc2nc(C(=O)Nc3ccccc3OC)cs2)cc1	none
COc1cccc(C(=O)Nc2nnc(-c3cc(C)nn3C)o2)c1OC	none (no result: GluA2 TARP mod)
CN1C(=O)Cc2cc(NC(=O)/C=C/c3ccccc3)ccc21	GluA2 TARP mod active
CCCNC(=O)Cn1cc(OC)c(=O)cc1CSc1nc(C)cc(C)n1	GluA2 TARP mod active
CCOc1ccc(S(=O)(=O)NCCOc2ccc(-c3ccccc3)nn2)cc1	GluA2 TARP mod active
COc1ccc(Nc2cc(C)nc(-n3cc([N+](=O)[O-])cn3)n2)cc1OC	none
Cc1ccc(-c2cc(C(F)F)n3ncc(C(=O)n4c(C)nc5ccccc54)c3n2)cc1	none (no result: GIRK2 activator)
CCCOC(=O)c1cc2cc(Br)cc(OC)c2oc1=O	GluA2 TARP mod active
O=C(Cc1csc(Nc2ccccc2)n1)NCCc1ccccc1	none
Cc1ccc(S(=O)(=O)Nc2ccccc2C(=O)Nc2ccc(C)cc2C(=O)c2ccccc2)cc1	none (no result: GIRK2 activator)
c1coc(CNc2nc(N3CCOCC3)nc(N3CCOCC3)n2)c1	none
O=c1ccc(-c2cccs2)nn1CCCNS(=O)(=O)c1ccc(Cl)c(Cl)c1	none
CN(C)C(CNC(=O)C1(c2ccccc2)CCOCC1)c1ccsc1 (stereo not given)	none
Cc1ccc(NCCNC(=O)C2CCCC2)nn1	none
O=c1nc(SCc2cccc(Cl)c2)c2c(n1CC1CCCO1)CCCC2 (stereo not given)	GluA2 TARP mod active
COc1cccc(OCC(=O)N2CCN(c3ncnc4c3nnn4-c3ccccc3)CC2)c1	none (no result: GIRK2 activator)
COc1ccc(CNC(=O)Cn2c(=O)n(CCCCC(=O)NCC(C)C)c(=O)c3ccccc32)cc1	none (no result: GIRK2 activator)
COc1ccc(NC(=O)C(C)Sc2nnnn2-c2ccccc2)cc1 (stereo not given)	none (no result: GIRK2 activator)
COCCNC(=O)Cc1ccc(NS(=O)(=O)c2ccc(F)cc2C)cc1	none
Cc1cccc(C(=O)Oc2c(S(=O)(=O)c3ccccc3)c(C)nn2C(C)(C)C)c1	none (no result: GIRK2 activator)
O=C(NCCN1CCN(C(=O)CCS(=O)(=O)c2ccccc2)CC1)c1ccsc1	none
COc1ccc(S(=O)(=O)N2CCN=C2SCc2ccccc2F)cc1	GluA2 TARP mod active (no result: GIRK2 activator)
O=C(CN1CC(c2nc(-c3cccc(C(F)(F)F)c3)no2)C1)N1CCCc2ccccc21	none (no result: GluA2 TARP mod)
CSc1ccccc1NC(=O)c1ccc(=O)n(Cc2ccccc2F)c1	none
CC(=O)Nc1ccc(NC(=O)c2ccc(=O)n(Cc3ccccc3Cl)c2)cc1	none
CN(C)CCCNC(=O)C(=O)Nc1ccc2c(c1)OCCO2	none
NS(=O)(=O)c1ccc(NC(=O)CN2C(=O)c3ccccc3S2(=O)=O)cc1	GluA2 TARP mod active
COc1ccc(C(=O)C2C(=O)N(c3ccccc3)N=C2C)c(OC)c1 (stereo not given)	GluA2 TARP mod active
COc1cccc2sc(NC(=O)c3ccc(S(=O)(=O)C(C)C)cc3)nc12	GluA2 TARP mod active
O=C(Nc1ccc(C(F)(F)F)cc1)C1CCN(c2ccc(-c3cccs3)nn2)CC1	none
